Data: the supplement of paper PMC10849652
About 7,900 targets were measured; listed, in parts, are those with a hit and a random draw of the rest. About 0.6% of all pairs of compound and target were hits. A number with no mark means an inactive call.

What follows are targets tested with CC1=C(SC2=C1C(=N[C@H](C3=NN=C(N32)C)CC(=O)N)C4=CC=C(C=C4)Cl)C (assay: log2 fold change, soluble protein after heating vs DMSO (PISA); higher = thermal stabilisation; K562 cells, 10 uM, 30 min; active = over 0.2 and 3.5 SD of the protein, either way, in both replicates (recomputed)).
Procedure, shortened: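 K562 cells at 2×10^6 cells/mL were treated for 30 min with 10 μM compound, and aliquots were heated for 3 min over 48°C-58°C before pooling. Extraction used PBS with 0.5% NP-40 at 4°C, and soluble protein was the supernatant after 21,000xg for 90 min, measured by TMTpro 16plex LC-MS/MS with channel sums equalised. Thermal stability values, relative to control samples and from duplicates, are log2 fold changes.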

UniProt Q9BX63, sequence (Q9BX63 whole entry, looked up): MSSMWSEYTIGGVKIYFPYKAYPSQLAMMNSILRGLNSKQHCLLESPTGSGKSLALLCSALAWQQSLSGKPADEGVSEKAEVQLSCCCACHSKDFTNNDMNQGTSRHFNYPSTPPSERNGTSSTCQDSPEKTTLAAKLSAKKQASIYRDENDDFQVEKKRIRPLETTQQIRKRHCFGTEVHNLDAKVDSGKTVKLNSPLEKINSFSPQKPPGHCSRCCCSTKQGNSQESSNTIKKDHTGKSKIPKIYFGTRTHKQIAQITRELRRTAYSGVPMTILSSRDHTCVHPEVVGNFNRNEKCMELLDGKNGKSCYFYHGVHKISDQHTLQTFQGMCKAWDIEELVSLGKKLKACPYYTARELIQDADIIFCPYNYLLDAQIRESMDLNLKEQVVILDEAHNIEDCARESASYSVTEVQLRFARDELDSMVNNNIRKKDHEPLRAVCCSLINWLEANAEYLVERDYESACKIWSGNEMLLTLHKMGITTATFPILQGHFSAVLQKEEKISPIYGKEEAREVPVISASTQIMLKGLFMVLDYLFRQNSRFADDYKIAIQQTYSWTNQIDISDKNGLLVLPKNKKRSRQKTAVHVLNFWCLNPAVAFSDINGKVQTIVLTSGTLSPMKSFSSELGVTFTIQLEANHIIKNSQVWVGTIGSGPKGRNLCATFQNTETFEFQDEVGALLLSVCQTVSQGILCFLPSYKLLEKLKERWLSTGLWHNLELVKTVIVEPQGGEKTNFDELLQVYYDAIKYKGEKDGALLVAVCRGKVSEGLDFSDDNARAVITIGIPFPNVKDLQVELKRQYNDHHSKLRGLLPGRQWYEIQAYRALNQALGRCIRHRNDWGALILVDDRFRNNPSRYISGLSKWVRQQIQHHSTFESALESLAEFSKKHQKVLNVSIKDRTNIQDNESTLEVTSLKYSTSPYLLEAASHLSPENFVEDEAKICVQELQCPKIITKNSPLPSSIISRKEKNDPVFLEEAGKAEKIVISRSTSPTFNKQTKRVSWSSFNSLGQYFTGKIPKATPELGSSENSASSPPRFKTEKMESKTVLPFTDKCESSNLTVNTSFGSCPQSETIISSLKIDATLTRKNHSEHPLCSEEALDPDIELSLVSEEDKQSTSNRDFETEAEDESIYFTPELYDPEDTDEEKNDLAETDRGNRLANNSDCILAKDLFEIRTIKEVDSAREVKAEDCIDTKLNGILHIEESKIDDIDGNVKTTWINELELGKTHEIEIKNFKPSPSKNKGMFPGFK
UniProt P63010, sequence (P63010 whole entry, looked up): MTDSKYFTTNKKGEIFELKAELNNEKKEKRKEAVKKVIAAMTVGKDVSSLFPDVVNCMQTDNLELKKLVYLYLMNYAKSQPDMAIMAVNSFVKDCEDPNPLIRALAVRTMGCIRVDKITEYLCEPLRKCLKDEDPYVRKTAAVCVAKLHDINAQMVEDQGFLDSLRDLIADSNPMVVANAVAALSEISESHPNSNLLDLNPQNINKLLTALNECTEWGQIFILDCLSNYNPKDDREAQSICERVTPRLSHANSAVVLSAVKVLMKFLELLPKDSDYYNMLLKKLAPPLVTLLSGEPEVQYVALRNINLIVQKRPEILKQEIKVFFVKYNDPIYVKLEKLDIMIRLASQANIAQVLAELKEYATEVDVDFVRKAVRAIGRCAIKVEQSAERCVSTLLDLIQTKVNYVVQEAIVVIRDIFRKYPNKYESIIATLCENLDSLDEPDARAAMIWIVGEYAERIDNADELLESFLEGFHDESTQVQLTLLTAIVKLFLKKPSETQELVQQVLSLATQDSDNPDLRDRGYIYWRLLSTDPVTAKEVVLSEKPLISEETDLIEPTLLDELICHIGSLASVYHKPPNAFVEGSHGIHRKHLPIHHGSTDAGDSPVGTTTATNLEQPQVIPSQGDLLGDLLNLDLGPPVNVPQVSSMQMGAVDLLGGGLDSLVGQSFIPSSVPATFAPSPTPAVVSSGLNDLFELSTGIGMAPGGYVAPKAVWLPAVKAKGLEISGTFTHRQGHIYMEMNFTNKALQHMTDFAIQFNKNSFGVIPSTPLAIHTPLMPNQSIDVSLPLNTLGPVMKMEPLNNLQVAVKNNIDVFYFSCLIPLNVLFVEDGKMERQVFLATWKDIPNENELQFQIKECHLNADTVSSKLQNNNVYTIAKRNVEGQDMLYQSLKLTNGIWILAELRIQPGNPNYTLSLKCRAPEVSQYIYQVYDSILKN
UniProt P18846, sequence (P18846 whole entry, looked up): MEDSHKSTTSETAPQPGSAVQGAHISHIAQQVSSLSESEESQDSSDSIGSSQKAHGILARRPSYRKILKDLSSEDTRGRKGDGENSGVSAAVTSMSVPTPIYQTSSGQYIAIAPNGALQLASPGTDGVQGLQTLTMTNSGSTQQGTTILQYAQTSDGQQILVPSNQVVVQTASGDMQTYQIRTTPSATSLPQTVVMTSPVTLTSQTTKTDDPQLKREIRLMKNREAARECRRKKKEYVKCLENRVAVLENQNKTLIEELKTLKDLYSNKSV
UniProt O00170, sequence (O00170 whole entry, looked up): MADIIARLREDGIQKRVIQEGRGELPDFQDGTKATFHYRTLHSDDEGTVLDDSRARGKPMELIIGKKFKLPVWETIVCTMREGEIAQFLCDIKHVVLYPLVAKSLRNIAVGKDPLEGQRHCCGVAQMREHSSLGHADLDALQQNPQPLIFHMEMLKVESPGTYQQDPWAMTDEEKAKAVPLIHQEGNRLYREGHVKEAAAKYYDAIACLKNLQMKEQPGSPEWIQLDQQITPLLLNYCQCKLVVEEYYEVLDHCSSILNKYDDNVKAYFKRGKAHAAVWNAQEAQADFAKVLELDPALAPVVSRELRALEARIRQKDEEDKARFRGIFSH
UniProt P25440, sequence (P25440 whole entry, looked up): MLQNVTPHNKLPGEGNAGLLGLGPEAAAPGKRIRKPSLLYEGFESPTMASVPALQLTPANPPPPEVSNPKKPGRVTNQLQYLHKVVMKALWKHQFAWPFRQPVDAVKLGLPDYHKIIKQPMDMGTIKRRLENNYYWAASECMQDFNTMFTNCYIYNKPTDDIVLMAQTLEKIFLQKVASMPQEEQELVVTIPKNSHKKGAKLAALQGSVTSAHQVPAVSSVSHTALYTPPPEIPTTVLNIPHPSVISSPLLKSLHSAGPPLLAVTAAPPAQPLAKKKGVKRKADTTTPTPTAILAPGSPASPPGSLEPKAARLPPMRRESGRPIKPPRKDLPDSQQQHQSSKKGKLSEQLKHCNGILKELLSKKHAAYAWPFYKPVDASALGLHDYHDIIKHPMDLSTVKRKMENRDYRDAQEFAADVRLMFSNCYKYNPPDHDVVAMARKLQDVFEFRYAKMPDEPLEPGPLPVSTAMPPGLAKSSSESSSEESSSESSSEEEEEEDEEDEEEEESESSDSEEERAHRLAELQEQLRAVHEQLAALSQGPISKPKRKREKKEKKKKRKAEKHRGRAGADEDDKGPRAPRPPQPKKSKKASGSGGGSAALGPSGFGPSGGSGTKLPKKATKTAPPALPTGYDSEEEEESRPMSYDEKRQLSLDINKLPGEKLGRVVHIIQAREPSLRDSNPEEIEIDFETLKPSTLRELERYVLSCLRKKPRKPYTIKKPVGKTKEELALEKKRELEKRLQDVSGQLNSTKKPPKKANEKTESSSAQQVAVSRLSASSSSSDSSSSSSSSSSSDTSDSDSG
UniProt P02749, sequence (P02749 whole entry, looked up): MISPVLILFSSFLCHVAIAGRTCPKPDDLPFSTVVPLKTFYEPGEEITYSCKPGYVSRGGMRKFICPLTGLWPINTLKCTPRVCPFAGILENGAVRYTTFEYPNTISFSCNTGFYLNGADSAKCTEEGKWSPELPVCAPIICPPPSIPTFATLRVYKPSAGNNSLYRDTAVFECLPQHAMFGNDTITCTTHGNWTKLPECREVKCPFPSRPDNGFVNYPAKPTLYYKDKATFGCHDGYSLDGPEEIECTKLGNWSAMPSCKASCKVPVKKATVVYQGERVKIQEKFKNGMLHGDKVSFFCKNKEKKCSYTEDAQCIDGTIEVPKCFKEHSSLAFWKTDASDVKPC
UniProt P11766, sequence (P11766 whole entry, looked up): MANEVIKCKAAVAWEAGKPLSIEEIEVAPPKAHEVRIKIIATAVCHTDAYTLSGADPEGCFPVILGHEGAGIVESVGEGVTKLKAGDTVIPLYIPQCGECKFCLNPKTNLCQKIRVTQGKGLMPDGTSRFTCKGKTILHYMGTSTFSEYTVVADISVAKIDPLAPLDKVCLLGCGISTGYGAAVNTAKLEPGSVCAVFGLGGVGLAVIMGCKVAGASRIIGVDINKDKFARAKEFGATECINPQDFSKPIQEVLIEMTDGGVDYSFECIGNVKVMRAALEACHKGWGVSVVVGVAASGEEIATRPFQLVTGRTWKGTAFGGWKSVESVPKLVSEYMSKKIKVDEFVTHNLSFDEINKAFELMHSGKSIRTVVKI
UniProt Q96G97, sequence (Q96G97 whole entry, looked up): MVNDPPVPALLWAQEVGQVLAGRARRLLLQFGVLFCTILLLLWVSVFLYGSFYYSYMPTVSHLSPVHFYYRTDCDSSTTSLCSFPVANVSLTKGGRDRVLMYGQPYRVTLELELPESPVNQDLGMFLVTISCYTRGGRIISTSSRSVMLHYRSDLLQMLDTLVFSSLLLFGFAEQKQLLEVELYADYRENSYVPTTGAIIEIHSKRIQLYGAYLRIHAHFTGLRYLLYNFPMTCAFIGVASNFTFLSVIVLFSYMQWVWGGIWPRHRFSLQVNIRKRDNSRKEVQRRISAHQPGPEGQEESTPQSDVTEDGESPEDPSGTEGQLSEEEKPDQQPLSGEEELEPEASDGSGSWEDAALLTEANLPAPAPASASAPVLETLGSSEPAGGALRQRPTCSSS
UniProt P18085, sequence (P18085 whole entry, looked up): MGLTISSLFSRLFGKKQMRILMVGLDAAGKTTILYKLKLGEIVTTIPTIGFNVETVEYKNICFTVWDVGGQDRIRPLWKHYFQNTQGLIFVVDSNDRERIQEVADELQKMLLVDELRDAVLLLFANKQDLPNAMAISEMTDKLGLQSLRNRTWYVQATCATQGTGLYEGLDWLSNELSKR
UniProt Q8WUW1, sequence (Q8WUW1 whole entry, looked up): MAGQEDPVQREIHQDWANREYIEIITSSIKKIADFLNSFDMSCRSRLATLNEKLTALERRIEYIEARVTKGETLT

Row | Target | log2 fold change
1 | ARL2BP (UniProt Q9Y2Y0) | 0
2 | BRD2 isoform 2 (UniProt P25440) | 2.34 (active)
3 | ATIC (UniProt P31939) | 0.039
4 | AIP (UniProt O00170) | 0.078
5 | ATP6V1H (UniProt Q9UI12) | 0.065
6 | ATG4B isoform 2 (UniProt Q9Y4P1) | 0.056
7 | ACP2 (UniProt P11117) | -0.023
8 | BRIP1 (UniProt Q9BX63) | -0.005
9 | ARF4 (UniProt P18085) | 0.045
10 | AGO1 (UniProt Q9UL18) | -0.066
11 | AGRN (UniProt O00468) | 0.154
12 | APOH (UniProt P02749) | -0.106
13 | ATF1 (UniProt P18846) | 0.11
14 | ADH5 (UniProt P11766) | 0.024
15 | BRK1 isoform 2 (UniProt Q8WUW1) | -0.018
16 | AP2B1 isoform 2 (UniProt P63010) | -0.017
17 | BSCL2 isoform 4 (UniProt Q96G97) | 0.106
18 | AKR1C2 (UniProt P52895) | -0.04
19 | AP2A2 isoform 2 (UniProt O94973) | -0.02
20 | ACBD6 (UniProt Q9BR61) | 0.087
21 | ANXA5 (UniProt P08758) | 0.04
22 | ALDH9A1 isoform 3 (UniProt P49189) | 0.029
23 | ATP1A4 (UniProt Q13733) | -0.142
